Data: publication PMC4336329 (PLoS ONE, 2015)
The whole screen tested about 310,000 compounds, of which about 14,000 (4.5%) showed an effect of 50% or more. Effects have a minus sign here. The sample as a whole holds a higher share of strong results than the screen did.

target: human ether-à-go-go-related gene (hERG) potassium channel (human, UniProt Q12809); assay: primary screen, population patch clamp on CHO cells stably expressing hERG; higher = less effect of the substance
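Note: peak tail current of the secondary pulse compared with the same well before compound.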

Chain of human ether-à-go-go-related gene (hERG) potassium channel (Q12809 whole entry, looked up): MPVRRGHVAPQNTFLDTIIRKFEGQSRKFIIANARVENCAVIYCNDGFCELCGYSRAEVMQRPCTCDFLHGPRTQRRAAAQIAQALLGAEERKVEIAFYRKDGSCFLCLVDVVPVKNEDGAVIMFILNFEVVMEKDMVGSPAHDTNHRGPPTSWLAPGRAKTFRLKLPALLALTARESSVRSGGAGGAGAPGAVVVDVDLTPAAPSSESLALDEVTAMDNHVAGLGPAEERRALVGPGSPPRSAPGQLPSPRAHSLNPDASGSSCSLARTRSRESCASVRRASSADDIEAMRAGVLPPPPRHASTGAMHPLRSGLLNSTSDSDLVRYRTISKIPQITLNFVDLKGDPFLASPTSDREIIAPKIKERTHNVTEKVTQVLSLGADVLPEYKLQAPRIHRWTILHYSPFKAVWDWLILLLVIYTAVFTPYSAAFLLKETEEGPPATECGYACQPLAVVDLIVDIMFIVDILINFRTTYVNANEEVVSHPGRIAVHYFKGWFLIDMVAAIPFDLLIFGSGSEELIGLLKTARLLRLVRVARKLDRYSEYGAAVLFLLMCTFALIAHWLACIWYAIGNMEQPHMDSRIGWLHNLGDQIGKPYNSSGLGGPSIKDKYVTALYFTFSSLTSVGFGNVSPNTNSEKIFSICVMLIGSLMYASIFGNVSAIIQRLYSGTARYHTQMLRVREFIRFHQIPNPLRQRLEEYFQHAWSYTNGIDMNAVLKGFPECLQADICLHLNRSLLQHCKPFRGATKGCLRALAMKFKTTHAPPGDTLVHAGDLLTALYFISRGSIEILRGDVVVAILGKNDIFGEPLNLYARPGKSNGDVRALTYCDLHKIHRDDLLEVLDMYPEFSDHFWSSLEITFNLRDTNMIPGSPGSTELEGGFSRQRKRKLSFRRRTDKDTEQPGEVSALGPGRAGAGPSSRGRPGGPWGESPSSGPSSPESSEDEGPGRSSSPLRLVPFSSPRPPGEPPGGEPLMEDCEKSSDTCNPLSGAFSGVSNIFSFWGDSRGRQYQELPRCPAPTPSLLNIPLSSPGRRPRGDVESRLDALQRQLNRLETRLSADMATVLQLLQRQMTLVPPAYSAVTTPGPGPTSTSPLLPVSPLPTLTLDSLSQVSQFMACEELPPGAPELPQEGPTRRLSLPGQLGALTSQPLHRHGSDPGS

SMILES | hERG current change (%, negative = inhibition) at 10uM
COc1ccccc1OCCNC(=O)c1cc(F)c(F)cc1Cl | -2.68%
CC(=O)Oc1ccc2oc(-c3ccccc3)c(C(N)=O)c2c1 | -14.1%
Cn1cc([N+](=O)[O-])c(C(=O)Nc2ccc3c(c2)OCCO3)n1 | 5.3%
O=C(CN1CCOCC1)Nc1ccccc1Sc1ccccc1 | -31.3%
OC(CNCc1ccccc1Cl)COc1ccc(F)cc1 (centres unmarked) | -21.3%
CCNC(=O)C(=O)N1CCC2(CC1)OCCN2S(=O)(=O)c1ccc(C)cc1 | 2.81%
O=C(CSc1nc(-c2ccccc2)cs1)Nc1cccc([N+](=O)[O-])c1 | 6.45%
C/C(=N\Nc1cc(N2CCOCC2)nc(C)n1)c1ccc(F)cc1 | -12%
O=C(Nc1ccnn1C1CCN(C/C=C/c2ccccc2)CC1)c1ccccc1 | -73.7%
CC(=O)N1CCc2c(sc(NC(=O)CCS(=O)(=O)c3ccccc3)c2C(N)=O)C1 | 5.3%
c1ccc(CCCCN2C(Nc3ccccc3)=NC[C@@H]2Cc2ccccc2)cc1 | -71.5%
c1ccc(C2(CNc3ccccn3)CCCC2)cc1 | -70.3%
O=[N+]([O-])c1cccc2c(Cl)ccnc12 | -0.808%
O=c1[nH]c2ccccc2n2c(C(F)(F)F)nnc12 | 14%
O=C1CCC(C(=O)N2CCCC(C(=O)c3ccc4c5c(cccc35)CC4)C2)=NN1 (centres unmarked) | -17.9%
CC(C)(C)C(=O)N1CCN(c2ccc([N+](=O)[O-])cc2-n2cccc2)CC1 | -26.3%
COc1ccc(C2=NS(=O)(=O)N(C)C(C(=O)NCc3ccco3)=C2)cc1OC | -48.9%
O=C(Nc1ccnn1C1CCN(C/C=C/c2ccccc2)CC1)C1CCCC1 | -73%
O=C(COC(=O)c1cn(-c2ccccc2)nc1-c1cccnc1)NC1CC1 | -0.964%
COC(=O)c1ccccc1NC(=O)c1cc2nc(C3CC3)cc(C(F)(F)F)n2n1 | 9.42%
CCOc1ccc2oc(C(=O)O)c(C)c2c1 | 4.62%
CC1(c2ccccc2)NC(=O)N(CC(=O)Nc2ccccc2C(=O)N2CCCCC2)C1=O (centres unmarked) | 19.7%

SMILES | hERG current change (%, negative = inhibition) at 10uM
C=CCn1c(=O)c2c(nc3n2CCCN3CCc2ccccc2)n(C)c1=O | -19.8%
CCc1cc(C(=O)N/N=C/c2ccc(OC)cc2)c2ccccc2n1 | -4.27%
CCN(CC(=O)NCc1ccc(F)cc1)C(=O)c1ccc(C)o1 | 6.13%
O=C(Nc1ccccc1C(F)(F)F)N1CCN(C(c2ccccc2)c2ccccc2)CC1 | 15.5%
C/C(CC(=O)Nc1ccc2c(c1)OCO2)=N\NC(=O)OC(C)(C)C | -5.1%
Cc1sc2ncnc(SCC(=O)c3ccc(Cl)s3)c2c1C | 18.3%
CC(O)CCc1ccc(O)cc1 (centres unmarked) | 11.7%
O=C(COc1ccccc1)N1CCN(C(=O)c2ccc([N+](=O)[O-])cc2)CC1 | -62.4%
CCN(CC)C(=O)CSc1nnc(-c2ccncc2)n1N | 13.4%
O=C(CN1CCCC1)Nc1ccc(Oc2ccc(NC(=O)CN3CCCC3)cc2)cc1 | 17.3%
CCN1C(=NCCOC)N[C@@H](CCc2ccccc2)[C@H](C(=O)OC)[C@H]1C | -1.21%
O=S(=O)(c1ccc(Cl)cc1)N1CCN(Cc2c[nH]c3ccccc23)CC1 | -18.8%
CC(=O)NN1C(=O)/C(=C2/Sc3ccc(Cl)cc3N2C)SC1=S | 10.6%
CCOC(=O)C1CCN(C(=O)C(C)Sc2ccc(Cl)cc2)CC1 (centres unmarked) | -27.9%
CCOc1ccc(NC(=O)N2CCC(C(=O)c3ccc(F)cc3)CC2)cc1 | -20.8%
Nc1ccccc1C(=O)NC1CCCCNC1=O (centres unmarked) | 26.2%
NC(=O)c1nsc(C(=O)N(c2ccc3c(c2)OCO3)C(C(=O)NCC2CCCO2)c2ccc(F)cc2)c1N (centres unmarked) | -8.25%
COc1ccc(CC(=O)NCC2CCCN(Cc3cc(OC)cc(OC)c3)C2)cc1 (centres unmarked) | -21%
C=CCc1ccc(OCCCCN2CCC(C)CC2)c(OC)c1 | -69.6%
Cc1cc(C(F)(F)F)nc(SCc2ccc(C(=O)O)o2)n1 | -2.51%
C=CCn1c(SCC(=O)NCc2ccco2)nnc1-c1ccc2ccccc2n1 | -28.2%
CC(C)COc1nc2ccccc2nc1N1CCN(C)CC1 | -72.9%
